Measurements published in the supplement of paper PMC6555819.

What was measured:
Experiment in all cases: PBM binding z-score (relative to random genomic background probes); higher = stronger binding; sequences stand for … in GC…GCGATTGACAGCGTAGAATGAAGG
[1] = tested on: PPARg:RXRa DBDmut IVT, anti-RXR (DBD mutation: RXRa K156A/R161A, NR concentration 270 nM, RXRa partner concentration 90 nM)
How it was run: (§1)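 The probes on custom Agilent 4×180K protein-binding microarrays were double-stranded, with 34-nt variable regions bearing direct-repeat seeds, single-nucleotide variants, half-site ablations and random human genomic background sequences. Incubation lasted 1 h with ligand-free nuclear receptor dimers in PBS pH 7.4, 2% milk, 0.02% Triton X-100, 1 mM DTT, 0.2 mg/mL BSA and 0.4 mg/ml salmon testes DNA. Antibodies against each partner (one per run) detected bound dimers, and fluorescence scans were regression-normalized. Binding z-scores take the random background probes as reference.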

[2] = tested on: PPARg:RXRa IVT, anti-PPARg (NR concentration 270 nM, RXRa partner concentration 90 nM)
How it was run: as §1

[3] = tested on: PPARg DBDmut:RXRa IVT, anti-PPARg (DBD mutation: PPARg1 K132A/R137A, NR concentration 270 nM, RXRa partner concentration 90 nM)
How it was run: as §1

[4] = tested on: PPARg DBDmut IVT, anti-PPARg (DBD mutation: PPARg1 K132A/R137A, NR concentration 270 nM)
How it was run: as §1

[5] = tested on: PPARg homodimer (NR concentration 180 nM)
How it was run: as §1

[6] = tested on: PXR:RXRa (NR concentration 270 nM, RXRa partner concentration 90 nM)
How it was run: as §1

[7] = tested on: PXR homodimer (NR concentration 270 nM)
How it was run: as §1

[8] = tested on: RARa:RXR (NR concentration 270 nM, RXRa partner concentration 90 nM)
How it was run: as §1

[9] = tested on: RARa homodimer (NR concentration 270 nM)
How it was run: as §1

[10] = tested on: RARb:RXRa (NR concentration 270 nM, RXRa partner concentration 90 nM)
How it was run: as §1

| Sequence | PBM binding z-score [1] | PBM binding z-score [2] | PBM binding z-score [3] | PBM binding z-score [4] | PBM binding z-score [5] | PBM binding z-score [6] | PBM binding z-score [7] | PBM binding z-score [8] | PBM binding z-score [9] | PBM binding z-score [10] |
| --- | --- | --- | --- | --- | --- | --- | --- | --- | --- | --- |
| ATCGAAAGGTCGAGGTGAGTCTAGAGAAAGGGAA | 0.536 | 2.56 | 0.697 | 0.961 | 1.92 | 3.05 | 0.144 | 3.67 | 0.714 | 4.31 |
| CGTCCAAGGTCAATACTAGGTCAGTGAAAGCATT | 3.77 | 5 | 0.518 | 0.663 | 3.8 | 4.37 | 1.76 | 5.42 | 0.743 | 5.22 |
| TCATATAGGTAATACAAGTGAAAGTCGGCATCTA | 4.19 | 2.25 | 0.992 | 1.83 | 1.46 | 0.916 | 0.336 | 1.3 | 1.79 | 0.7 |
| CAGCCTAGGTCAGGTCCAGTATAGGAGGAACGTT | 1.02 | 0.846 | -0.384 | -1.31 | 0.577 | 0.126 | -0.567 | 0.528 | -0.0442 | 3 |
| TAGCCTAGGCCATTCAGGGGCCAGTATAGAAAGC | -0.752 | 0.1 | -0.845 | -0.806 | -0.678 | -0.717 | -0.964 | -0.354 | -0.891 | 0.992 |
| GCAGATAGGTAATACAAGGTGAAAGTCCGATTGT | 0.315 | 0.869 | 0.607 | 0.154 | 0.298 | 0.645 | 0.172 | 0.91 | 0.423 | 0.412 |
| GCTCGGAGGACAAGGTCCGAGCTTTGTCCGTAGA | -0.364 | -0.655 | -1.03 | -1.31 | -1.07 | -0.519 | -1.19 | -0.414 | -1.77 | 0.839 |
| ACTCGGAGGACAAAGATCAGAGCTACGCCAGTGA | 0.131 | -0.127 | -1.09 | -0.113 | -0.398 | -0.522 | -0.433 | -0.384 | -0.637 | 0.778 |
| TCTAGTTGGTCACGTAGGTCACACACGACGGGTA | 2.33 | 3.55 | 1.17 | 0.772 | 2.46 | 2.27 | 0.538 | 2.84 | 0.979 | 3.26 |
| TCTATTAGTTGAGTAGGGCAACCGAAACAGCGGA | 2.19 | 2.75 | 0.301 | 0.883 | 0.0171 | -0.0938 | -0.0884 | 0.248 | -0.221 | 0.507 |
| TCTGCTAGGTGAGTTGGTCAGCTAACGAGCTGCC | 1.24 | 1.52 | 0.145 | -0.743 | -1.59 | -0.323 | -0.828 | -0.314 | -1.28 | 0.429 |
| ATCGAAAGGTCGAAGGTAAGTATACCCACCCGAA | -0.0708 | 1.49 | 0.751 | 0.919 | 0.93 | 2.6 | 0.149 | 3.27 | 0.263 | 3.59 |
| AGTCAAAGTTCAGGACGAGGTAAGGTAAAGCACG | -0.019 | 1.69 | 0.348 | -0.0383 | 2.01 | 2.5 | 1.18 | 2.42 | 1.06 | 4.4 |
| CCTACTGGGCCATCAGGTAATTGATATCAACGTT | 4.07 | 4.05 | -0.379 | 0.313 | 0.173 | -0.337 | -0.167 | -0.328 | -0.0481 | 0.0726 |
| CGAACGAGGGCATGAGTTGATAGAAAATGCCGAT | 2.74 | 1.89 | -0.343 | -0.182 | 0.547 | 0.565 | 0.619 | 0.664 | 0.132 | 1.87 |
| TCTCGGAGGGCACGAAAGGTCAGAGCTCGACATC | 1.78 | 2.45 | -0.111 | -0.16 | 3 | 5.57 | 0.576 | 5.45 | 0.74 | 4.79 |
| GATACAGTGTCAAGGCCAGAGTACGCGTATTGAT | 0.318 | 0.795 | 0.0882 | 0.292 | 0.275 | -0.0079 | 0.246 | 0.272 | -0.156 | 1.46 |
| GCAAGCAGGCCATTTGGGTCACTCAATGACGGGC | 1.67 | 2.35 | -0.319 | -0.988 | 0.0293 | 0.422 | 0.0274 | 0.6 | -0.747 | 1.33 |
| CTACCAAGGTGAACAAGGTCATTGATTACTATTC | 3.07 | 4.07 | 0.536 | 0.17 | 2.29 | 4.92 | 6.61 | 4.44 | 1.19 | 3.53 |
| ATGTGTAGGTTATCGGGTCATTCAGTTTGCGCAT | 4.63 | 5.37 | 1.53 | 2.39 | 3.67 | 4.09 | 9.38 | 4.11 | 2.56 | 2.75 |
| GTGCCAAGGTGAATAGGTCGTTGATGAGTAGGCG | 2.01 | 2.66 | 0.113 | -0.755 | 1.02 | 0.425 | 0.19 | 1.38 | 0.262 | 2.09 |
| ATCGAAAGGTCTACGAGGTGAGTATACACCGTTT | -0.371 | 1.17 | 0.797 | 0.317 | 0.182 | 0.409 | 0.194 | 1.17 | 0.434 | 1.81 |
